According to PubChem BioAssay AID571 (The Scripps Research Institute Molecular Screening Center, 2007):
The whole screen tested about 65,000 compounds, of which about 640 (0.98%) were called active.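 How the source made its calls: active means inhibition above a set limit, the mean inhibition across every tested compound plus 3 SD (cut at about 29% in these data); inactive means the rest.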 Shown is part of a subset that was picked to be rich in actives.

What follows are compounds tested against 5-hydroxytryptamine receptor 1E (Homo sapiens) (UniProt P28566) (assay: blockade of human serotonin 5HT1E receptor – cell-based, HTS, primary screen (AID 571;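 further: signal is the 460 over 535 nm emission ratio of beta-lactamase substrate; 0% = agonist plus DMSO wells and 100% = wells without agonist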)). Conditions: CHO 5-HT1E Ga15 NFAT-bla reporter, FRET, antagonist; at 6 µM; stronger effect = higher value.
5-hydroxytryptamine receptor 1E (Homo sapiens), sequence (P28566 whole entry, looked up): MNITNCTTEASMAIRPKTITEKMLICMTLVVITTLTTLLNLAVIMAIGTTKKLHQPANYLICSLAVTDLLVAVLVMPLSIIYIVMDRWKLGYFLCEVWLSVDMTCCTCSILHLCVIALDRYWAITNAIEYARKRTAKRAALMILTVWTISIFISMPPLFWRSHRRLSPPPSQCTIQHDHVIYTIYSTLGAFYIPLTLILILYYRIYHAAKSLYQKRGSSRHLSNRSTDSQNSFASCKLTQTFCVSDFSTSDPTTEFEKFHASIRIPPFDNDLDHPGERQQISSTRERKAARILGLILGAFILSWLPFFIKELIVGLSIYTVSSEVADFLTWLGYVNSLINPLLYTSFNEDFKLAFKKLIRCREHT

inhibition, inactive:
O=C(Cn1c(=S)nc2ccccn21)N1CCc2ccccc2C1 -1.67%
COCCNC(=O)CN(C(=O)CCC(=O)Nc1cc(C)on1)c1ccc(C)cc1C -0.23%
COC(=O)Cc1nc2ccccc2[nH]1 -1.34%
O=C(Nn1cc(C(=O)N2CCN(c3ccccc3F)CC2)c2ccccc2c1=O)c1cnccn1 3.04%
Fc1ccc2[nH]c3c(N4CCN(Cc5ccc6c(c5)OCO6)CC4)ncnc3c2c1 27.4%
CCCCC(=O)Nc1ccc2c(c1)OCCO2 -10.5%
COc1ccc(S(=O)(=O)N(C)CC(=O)Nc2ccc3c(c2)OCCO3)cc1OC 10.4%
Cn1cnc2c1c(=O)n(Cc1c(Cl)cccc1Cl)c(=O)n2C 5.12%
Cc1ccccc1NC(=O)Cc1nnc(SCC(=O)N2CCN(c3ccccc3)CC2)n1C 2.63%
C=CCN(CC=C)C(=O)CN1C(=O)c2ccccc2C1=O 1.46%
COc1ccccc1N1CCN(Cc2nnnn2CCc2ccccc2)CC1 -0.82%
N=c1n(Cc2ccc(Cl)cc2)c2ccccc2n1CC(O)c1ccco1 (stereo not drawn) -1.68%
O=C(Nc1cccc(F)c1)c1ccc(S(=O)(=O)N2CCCC2)cc1 -2.92%
CSc1nnc(CNC(=O)c2ccccc2)n1-c1ccc(F)cc1 4.06%
COc1ccc(Br)cc1S(=O)(=O)N1CCN=C1C -3.84%
O=C(CN1C(=O)CSc2ncccc21)N1CCOCC1 16.6%
COc1ccc(N(CC(=O)NC2CCCCCCC2)S(=O)(=O)c2c(C)nn(C)c2C)cc1 -13.7%
Cc1cc(=O)oc(C)c1C(=O)NC1CC(C)(C)NC(C)(C)C1 -4.29%
CCCCNC(=O)CSc1nccn1Cc1ccccc1 3.33%
COCCOC(=O)C1=C(C)NC(=O)CC1c1cc2c(cc1Br)OCO2 (stereo not drawn) -1.17%
COCCNC(=O)C(C#N)c1nc2ccccc2nc1N1CCN(Cc2ccc3c(c2)OCO3)CC1 (stereo not drawn) 2.9%
CCOc1cc(-c2noc(CCC(=O)N3CCOCC3)n2)ccc1OC 8.36%
Cc1ccc(SCc2cc(=O)[nH]c(N3CCCCC3)n2)cc1 2.38%
Cc1nnc(SCC(=O)NCc2cccs2)[nH]c1=O 2.95%
Cc1cccc(Cn2c(SCCO)nc3c2c(=O)n(C)c(=O)n3C)c1 -1.41%
COc1ccc(NC(=O)c2c(SC)nsc2SC)cc1 3.42%
CC(=O)NC(C)(C)C1CC=C(C)/C(=N\O)C1 (stereo not drawn) 6.93%
COc1c(C)cccc1C(=O)Nc1cc(Cl)ccc1N1CCOCC1 0.53%
CCSC(C)CC1C/C(=N/O)c2c(C)noc2C1 (stereo not drawn) 21.4%
FC(F)Oc1ccccc1C1CC(c2ccc(Br)s2)Nc2ncnn21 (stereo not drawn) 12%
COc1cc(NS(=O)(=O)c2ccccc2)ccc1-n1nc(C)cc1C -6.22%
Cn1c(-c2ccco2)nc2cc3ccccc3cc21 1.87%
CCSC1=C(C#N)C(=O)n2c1cc1c2CCCC1 -0.37%
Cc1cccc(-n2c(O)c(C=Nc3ccccc3N)c(=O)[nH]c2=O)c1 -5.35%
O=C(Nc1cc(C(F)(F)F)ccc1Cl)c1cc(C2CC2)on1 -9.73%
COC(=O)CNS(=O)(=O)c1ccc(Cc2ccc(S(=O)(=O)NCC(=O)OC)cc2)cc1 3.6%
COc1ccc2c(c1OC)C(=O)N(c1ncn[nH]1)C2 -0.04%
COC(=O)c1c(NC(=O)CSc2nc3c(c(=O)n(C)c(=O)n3C)n2C(C)C)sc(C)c1C -1.61%
Cn1c(=O)[nH]c(=O)c2c1nc(N1CCN(CCO)CC1)n2CCSc1nc2ccccc2s1 -9.93%
Cc1nc2sc(C(c3ccco3)N3CCC4(CC3)OCCO4)c(O)n2n1 (stereo not drawn) -11.1%
COCCNc1nc(-n2nc(C)cc2C)nc2sc3c(c12)CCCC3 22.7%
COc1ccc2[nH]c3c(=O)n(Cc4ccco4)cnc3c2c1 9.2%
COCCN1Cc2cccc(C(=O)Nc3ccccc3OC)c2C1=O 8.66%
O=C(CCSCCc1ccccn1)Nc1nccs1 -8.42%
CC1CCCC(C)N1CCCNC(=O)c1cc2c(=O)n(C)c3ccccc3c2n1C (stereo not drawn) -8.37%
C=CCSc1nnc(Cn2c(=O)sc3ccccc32)n1C 1.57%
O=C(O)C1CC=C(Cl)CC1C(=O)NCc1ccccc1 (stereo not drawn) -3%
CCOC(=O)c1c(C)oc2ccc(OCC(=O)N(CC)CC)cc12 -6.18%
COc1ccccc1-c1nc(C(F)(F)F)c(OC)o1 -6.75%
Cc1ccc(-n2ncc3c(=O)[nH]cnc32)c(C)c1 13%
COc1ccc(NC2CC(=O)N(C)C2=O)cc1 (stereo not drawn) -0.34%
CC12C(=O)N(n3cnnc3)C(=O)C1C1C=CC2C1 (stereo not drawn) 8.42%
CCOc1cc(CN2CCN(C(=O)CC(C)C)CC2)ccc1OC -2.34%
COc1ccc(S(=O)(=O)NC(CC(=O)NCc2ccccc2OC)c2ccco2)cc1 (stereo not drawn) -1.55%
COc1cccc(-c2nc(S(=O)(=O)c3ccccc3)c(N3CCOCC3)o2)c1 19.7%
COc1cc(N=Cc2c(O)[nH]c3ccccc23)cc(OC)c1OC 4.31%
CCOc1ccccc1NC(=O)C1CCC(CNc2c(N3CCOCC3)c(=O)c2=O)CC1 (stereo not drawn) -7.97%
CSc1sc(C)cc1C1C(C#N)=C(N)N(c2cccnc2)C2=C1C(=O)CCC2 (stereo not drawn) 24.6%
COc1cc2c(cc1OC)C(c1ccc(C)o1)CC(=O)N2 (stereo not drawn) 11.3%
Cc1cc(NCc2ccco2)n2c(nc3ccccc32)c1C#N 11.1%
COC(=O)c1ccc(NC(=O)CSc2nnc(Cc3cccn3C)n2-c2ccc(F)cc2)cc1 -7.1%
Cc1ccccc1NC(=O)c1cc(S(=O)(=O)N2CCOCC2)cs1 -6.32%
CCCn1c(C(O)c2ccc(OCC)cc2)nc2ccccc21 (stereo not drawn) -10.8%
COc1ccc(CCNS(=O)(=O)c2ccc(C(=O)NCc3ccco3)cc2)cc1OC -13.4%
O=S(=O)(NCc1ccccn1)c1ccc(F)cc1 0.49%
CCOc1ccc(NC(=O)Nc2cc(C)on2)cc1 -2.74%
Cc1cccc(NC(=O)CN2CCCN(S(=O)(=O)c3ccc(Br)s3)CC2)c1 12.7%
Nc1nonc1-c1nc2ccccc2n1CCC(=O)O 7.28%
Cc1ccccc1-n1c(SCC(=O)NCc2cccs2)nnc1-c1ccncc1 -6.81%
COc1ccc(N=Cc2c(O)[nH]c3ccccc23)cc1OC -3.2%
C/C(CC(O)(/C=N/O)c1ccccc1)=N\O (stereo not drawn) 1.85%
O=C1CCCN1CCCNc1ncnc2c1[nH]c1ccccc12 4.24%
CCOC(=O)c1sc(NC(=O)CSc2ncccn2)c(C#N)c1C -1.65%
CCOC(=O)c1ccc(-c2ccc(C(=O)Nc3cccnc3)o2)cc1 10.9%
Cc1cc(C)n(-c2ccc(Cl)c(C(=O)O)n2)n1 4.5%
Oc1ccc2nc(Cc3ccccc3)[nH]c2c1 -16.1%
C=CCn1c(COc2ccccc2C)nnc1SCC(=O)O 10.3%
CCC(C)(C)n1nnnc1C(c1cccs1)N1CCN(c2nc3ccccc3s2)CC1 (stereo not drawn) 3.71%
CCCc1nc2ccccc2c(C(=O)OCc2nnc(-c3cc(OC)c(OC)c(OC)c3)o2)c1CC 23%
COC(=O)C1(S(=O)(=O)C2(C(=O)OC)CCCC2)CCCC1 -13%
Cc1ccc(-n2ncc3c(N4CCN(c5ccc(F)cc5)CC4)ncnc32)c(C)c1 5.14%
CCn1c(SCC(=O)c2ccc(Cl)s2)nnc1-c1cccs1 3.04%
CCCCOC(=O)c1ccc(N2C(=O)CC(N3CCN(C/C=C/c4ccccc4)CC3)C2=O)cc1 (stereo not drawn) -8.79%
O=C(CN1C(=O)COc2ccccc21)Nc1ccc(F)cc1 6.81%
COc1ccccc1N(C(=O)Cn1nnc2ccccc21)C(C(=O)NCc1ccco1)c1ccc(C)o1 (stereo not drawn) 12.3%
CCn1c2c(c3ccc(OC)cc31)CCCC2=O 4.52%

inhibition, active:
COc1ccccc1-n1nnnc1S(=O)(=O)Cc1ccc(Cl)cc1 29.9%
COc1cccc(C(=O)Nc2c3c(nn2-c2cccc(C)c2C)CS(=O)(=O)C3)c1OC 29.9%
COc1ccc(C)c(Cn2c(-c3nonc3N)nc3ccccc32)c1 33.6%
CC(=O)c1ccc(Oc2cc(C)nc(-n3nc(C)cc3C)n2)cc1 78.3%
Fc1ccc2[nH]c3c(N4CCSCC4)ncnc3c2c1 54.9%
CC[C@H]1CN2CCc3cc(OC)c(OC)cc3[C@@H]2C[C@@H]1C[C@H]1NCCc2cc(OC)c(OC)cc21 92.4%
CCCCCCC(=O)N(O)C1CC(=O)N(c2ccccc2)C1=O (stereo not drawn) 29%
COc1ccc(Nc2cc(C)nc(-n3nc(C)cc3C)n2)cc1 49%
COc1ccc(-c2cc(C(F)(F)F)nc(S(C)(=O)=O)n2)cc1OC 70.8%
CN(C)c1nc(N)nc(CSc2nnnn2-c2cccc3ccccc23)n1 30.2%
COc1ccc(OC)c(N=Cc2c(O)[nH]c3ccccc23)c1 39.8%
Cc1nn(Cc2ccc(Cl)c(Cl)c2)c(C)c1NC(=O)c1cc(C2CC2)on1 34.3%
